Data taken from PubChem BioAssay AID1159580 (chemical genetic matrix, 2015).
About 2,000 (36%) of roughly 5,500 compounds were called active. Inconclusive results (about 18%) are left out. Rule as the data show it: active = normalized growth mostly below about 0.91 (no sharp cut-off); inconclusive = no clear call, values can overlap the other calls; inactive = mostly above about 0.92. Some of the results follow.

Assay: chemical genetic growth profiling, strain panel (AID 1159580);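 also: tested at 20 µM; growth read once vehicle control cultures reached saturation at 30 °C; 1 = growth at the plate median or of vehicle wells; lower values mean less growth of the strain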
Settings: growth OD

Measured: normalized growth

CO[C@H]1C[C@H](O[C@H]2[C@H](C)[C@@H](OC3O[C@H](C)C[C@H](N(C)C)[C@H]3OC(C)=O)[C@@H](C)C[C@]3(CO3)C(=O)[C@H](C)[C@@H](OC(C)=O)[C@@H](C)[C@@H](C)OC(=O)[C@@H]2C)O[C@@H](C)[C@@H]1OC(C)=O (some centres undefined)
inactive: S. cerevisiae deletion strains, locus YKL009W, strain mrt4, hits give low values 0.977 | S. cerevisiae deletion strains, locus YKL068W, hits give low values 0.995 | S. cerevisiae deletion strains, locus YKL085W, strain MDH1 (second series), hits give low values 0.989 | S. cerevisiae deletion strains, locus YKL085W, strain MDH1, hits give low values 0.989 | S. cerevisiae deletion strains, locus YKL160W, strain elf1, hits give low values 0.984 | S. cerevisiae deletion strains, locus YKL190W, strain CNB1, hits give low values 1 | S. cerevisiae deletion strains, locus YKR001C, strain vps1, hits give low values 0.982 | S. cerevisiae deletion strains, locus YKR026C, strain gcn3, hits give low values 0.982 | S. cerevisiae deletion strains, locus YKR091W, strain srl3, hits give low values 0.997 | S. cerevisiae deletion strains, locus YLL001W, strain dnm1, hits give low values 1.01 | S. cerevisiae deletion strains, locus YLL026W, hits give low values 1 | S. cerevisiae deletion strains, locus YLL041C, strain sdh2, hits give low values 1 | S. cerevisiae deletion strains, locus YLR027C, strain aat2, hits give low values 0.984 | S. cerevisiae deletion strains, locus YLR039C, strain RIC1, hits give low values 1.02 | S. cerevisiae deletion strains, locus YLR058C, strain SHM2, hits give low values 1.01 | S. cerevisiae deletion strains, locus YLR102C, strain apc9, hits give low values 0.989 | S. cerevisiae deletion strains, locus YLR113W, strain HOG1, hits give low values 0.978 | S. cerevisiae deletion strains, locus YLR221C, strain rsa3, hits give low values 0.99 | S. cerevisiae deletion strains, locus YLR258W, strain gsy2, hits give low values 0.997 | S. cerevisiae deletion strains, locus YLR262C, strain YPT6 (second series), hits give low values 0.983 | S. cerevisiae deletion strains, locus YLR262C, strain YPT6, hits give low values 1.02 | S. cerevisiae deletion strains, locus YLR268W, strain sec22, hits give low values 0.987 | S. cerevisiae deletion strains, locus YLR320W, strain mms22, hits give low values 0.993 | S. cerevisiae deletion strains, locus YLR330W, strain CHS5, hits give low values 1 | S. cerevisiae deletion strains, locus YLR342W, strain FKS1 (second series), hits give low values 0.983 | S. cerevisiae deletion strains, locus YLR342W, strain FKS1, hits give low values 0.982 | S. cerevisiae deletion strains, locus YLR357W, strain rsc2, hits give low values 0.997 | S. cerevisiae deletion strains, locus YLR370C, strain arc18, hits give low values 0.993 | S. cerevisiae deletion strains, locus YLR371W, strain rom2, hits give low values 0.983 | S. cerevisiae deletion strains, locus YLR384C, strain iki3, hits give low values 0.995 | S. cerevisiae deletion strains, locus YLR418C, strain cdc73, hits give low values 0.961 | S. cerevisiae deletion strains, locus YML016C, strain PPZ1, hits give low values 1.01 | S. cerevisiae deletion strains, locus YML032C, strain rad52, hits give low values 0.991 | S. cerevisiae deletion strains, locus YML120C, strain ndi1, hits give low values 0.989 | S. cerevisiae deletion strains, locus YML124C, strain tub3, hits give low values 0.985 | S. cerevisiae deletion strains, locus YMR058W, strain fet3, hits give low values 1 | S. cerevisiae deletion strains, locus YMR078C, strain ctf18, hits give low values 1 | S. cerevisiae deletion strains, locus YMR125W, strain sto1, hits give low values 0.975 | S. cerevisiae deletion strains, locus YMR129W, hits give low values 0.998 | S. cerevisiae deletion strains, locus YMR205C, strain PFK2, hits give low values 1.01 | S. cerevisiae deletion strains, locus YMR223W, strain ubp8, hits give low values 0.992 | S. cerevisiae deletion strains, locus YMR231W, strain pep5, hits give low values 0.997 | S. cerevisiae deletion strains, locus YMR263W, strain SAP30, hits give low values 1 | S. cerevisiae deletion strains, locus YMR307W, strain GAS1, hits give low values 0.962 | S. cerevisiae deletion strains, locus YNL067W, strain RPL9B, hits give low values 1.01 | S. cerevisiae deletion strains, locus YNL071W, strain lat1, hits give low values 0.975 | S. cerevisiae deletion strains, locus YNL183C, strain NPR1, hits give low values 0.932 | S. cerevisiae deletion strains, locus YNL209W, strain ssb2, hits give low values 0.99 | S. cerevisiae deletion strains, locus YNL233W, strain BNI4, hits give low values 1.02 | S. cerevisiae deletion strains, locus YNL248C, strain rpa49, hits give low values 1.01 | S. cerevisiae deletion strains, locus YNL250W, strain rad50, hits give low values 1.01 | S. cerevisiae deletion strains, locus YNL271C, strain bni1, hits give low values 0.985 | S. cerevisiae deletion strains, locus YNL298W, strain CLA4, hits give low values 0.969 | S. cerevisiae deletion strains, locus YNL307C, strain MCK1, hits give low values 0.987 | S. cerevisiae deletion strains, locus YNL322C, strain KRE1 (second series), hits give low values 0.992 | S. cerevisiae deletion strains, locus YNL322C, strain KRE1, hits give low values 1 | S. cerevisiae deletion strains, locus YNR049C, strain mso1, hits give low values 1 | S. cerevisiae deletion strains, locus YNR052C, strain pop2, hits give low values 0.998 | S. cerevisiae deletion strains, locus YOL006C, strain TOP1, hits give low values 1 | S. cerevisiae deletion strains, locus YOL012C, strain htz1 0.913 | S. cerevisiae deletion strains, locus YOL147C, strain pex11, hits give low values 0.992 | S. cerevisiae deletion strains, locus YOR001W, strain rrp6, hits give low values 1 | S. cerevisiae deletion strains, locus YOR061W, strain CKA2, hits give low values 1.01 | S. cerevisiae deletion strains, locus YOR069W, strain VPS5, hits give low values 1.01 | S. cerevisiae deletion strains, locus YOR070C, strain gyp1, hits give low values 1.01 | S. cerevisiae deletion strains, locus YOR080W, strain dia2, hits give low values 1 | S. cerevisiae deletion strains, locus YOR083W, strain WHI5, hits give low values 0.988 | S. cerevisiae deletion strains, locus YOR106W, strain vam3, hits give low values 1 | S. cerevisiae deletion strains, locus YOR136W, strain idh2, hits give low values 0.988 | S. cerevisiae deletion strains, locus YOR144C, strain elg1, hits give low values 0.985 | S. cerevisiae deletion strains, locus YOR184W, strain ser1, hits give low values 0.982 | S. cerevisiae deletion strains, locus YOR231W, strain MKK1, hits give low values 0.955 | S. cerevisiae deletion strains, locus YOR265W, strain rbl2, hits give low values 0.997 | S. cerevisiae deletion strains, locus YOR270C, strain vph1, hits give low values 1.02 | S. cerevisiae deletion strains, locus YOR290C, strain snf2, hits give low values 0.996 | S. cerevisiae deletion strains, locus YOR316C, strain cot1, hits give low values 0.993 | S. cerevisiae deletion strains, locus YPL051W, strain arl3, hits give low values 0.992 | S. cerevisiae deletion strains, locus YPL055C, strain LGE1, hits give low values 1.02 | S. cerevisiae deletion strains, locus YPL078C, strain atp4, hits give low values 1.01 | S. cerevisiae deletion strains, locus YPL106C, strain sse1, hits give low values 0.996 | S. cerevisiae deletion strains, locus YPL240C, strain hsp82, hits give low values 1 | S. cerevisiae deletion strains, locus YPL241C, strain CIN2, hits give low values 1 | S. cerevisiae deletion strains, locus YPL256C, strain CLN2, hits give low values 0.959 | S. cerevisiae deletion strains, locus YPR119W, strain clb2, hits give low values 0.986 | S. cerevisiae deletion strains, locus YPR141C, strain kar3, hits give low values 0.984 | S. cerevisiae deletion strains, locus YPR163C, strain tif3, hits give low values 0.99 | S. cerevisiae deletion strains, locus YPR167C, strain met16, hits give low values 0.979 | S. cerevisiae deletion strains, strain wtn01, hits give low values 0.975 | S. cerevisiae strains, strain wild type, hits give low values 1
